Of roughly 7,900 targets only a part is listed; those with a hit were picked by preference. About 0.6% of all pairs of compound and target were hits.
Compound: CCn1cc(-c2ccnc3[nH]c(-c4cccc(CN(C)C)c4)cc23)c(-c2ccc(NC(=O)N(C)C)cc2)n1
Test: log2 fold change, soluble protein after heating vs DMSO (PISA); higher = thermal stabilisation; K562 cells, 10 uM, 30 min; active = over 0.2 and 3.5 SD of the protein, either way, in both replicates (recomputed)
Outline: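 K562 cells at 2×10^6 cells/mL were treated for 30 min with 10 μM compound, and aliquots were heated for 3 min over 48°C-58°C before pooling. Extraction used PBS with 0.5% NP-40 at 4°C, and soluble protein was the supernatant after 21,000xg for 90 min, measured by TMTpro 16plex LC-MS/MS with channel sums equalised. Thermal stability values, relative to control samples and from duplicates, are log2 fold changes.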

Chain of UniProt P54136 (P54136 whole entry, looked up): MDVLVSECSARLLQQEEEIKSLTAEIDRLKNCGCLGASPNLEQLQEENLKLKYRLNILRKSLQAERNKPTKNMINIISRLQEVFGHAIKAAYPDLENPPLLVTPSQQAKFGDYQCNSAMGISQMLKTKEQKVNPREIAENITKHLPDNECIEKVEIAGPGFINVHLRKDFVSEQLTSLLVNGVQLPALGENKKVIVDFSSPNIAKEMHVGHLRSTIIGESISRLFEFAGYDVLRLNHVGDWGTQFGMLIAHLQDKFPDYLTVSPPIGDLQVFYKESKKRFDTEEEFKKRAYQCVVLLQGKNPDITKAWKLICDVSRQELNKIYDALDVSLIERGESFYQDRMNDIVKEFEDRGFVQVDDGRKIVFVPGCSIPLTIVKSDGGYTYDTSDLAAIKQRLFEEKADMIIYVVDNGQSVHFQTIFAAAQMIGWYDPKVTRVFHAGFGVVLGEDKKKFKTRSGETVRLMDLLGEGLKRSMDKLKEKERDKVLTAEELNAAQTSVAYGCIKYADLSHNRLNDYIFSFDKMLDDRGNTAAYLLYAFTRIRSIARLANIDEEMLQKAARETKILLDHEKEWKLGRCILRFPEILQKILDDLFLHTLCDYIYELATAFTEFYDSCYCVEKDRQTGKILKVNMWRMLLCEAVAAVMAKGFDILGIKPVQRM
Chain of UniProt Q15418 (Q15418 whole entry, looked up): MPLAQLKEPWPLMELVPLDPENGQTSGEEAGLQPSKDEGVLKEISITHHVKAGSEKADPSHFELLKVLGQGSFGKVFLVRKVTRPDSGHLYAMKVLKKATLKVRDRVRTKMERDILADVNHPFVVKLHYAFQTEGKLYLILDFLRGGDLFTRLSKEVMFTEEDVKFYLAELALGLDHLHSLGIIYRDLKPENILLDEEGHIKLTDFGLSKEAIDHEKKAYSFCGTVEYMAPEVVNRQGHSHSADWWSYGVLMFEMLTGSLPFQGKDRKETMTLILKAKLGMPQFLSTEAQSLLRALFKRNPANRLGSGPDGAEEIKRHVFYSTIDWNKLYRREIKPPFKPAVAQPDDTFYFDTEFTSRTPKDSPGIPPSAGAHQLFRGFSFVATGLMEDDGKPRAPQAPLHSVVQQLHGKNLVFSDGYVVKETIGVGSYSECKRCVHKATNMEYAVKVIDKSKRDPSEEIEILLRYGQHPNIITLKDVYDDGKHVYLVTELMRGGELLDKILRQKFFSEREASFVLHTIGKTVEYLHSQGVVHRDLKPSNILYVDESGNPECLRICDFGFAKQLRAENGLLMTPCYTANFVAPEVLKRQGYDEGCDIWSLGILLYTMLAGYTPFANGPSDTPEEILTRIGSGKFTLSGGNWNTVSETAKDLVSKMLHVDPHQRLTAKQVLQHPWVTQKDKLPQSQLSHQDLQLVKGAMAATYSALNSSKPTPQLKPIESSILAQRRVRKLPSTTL
Chain of UniProt Q9NW64 (Q9NW64 whole entry, looked up): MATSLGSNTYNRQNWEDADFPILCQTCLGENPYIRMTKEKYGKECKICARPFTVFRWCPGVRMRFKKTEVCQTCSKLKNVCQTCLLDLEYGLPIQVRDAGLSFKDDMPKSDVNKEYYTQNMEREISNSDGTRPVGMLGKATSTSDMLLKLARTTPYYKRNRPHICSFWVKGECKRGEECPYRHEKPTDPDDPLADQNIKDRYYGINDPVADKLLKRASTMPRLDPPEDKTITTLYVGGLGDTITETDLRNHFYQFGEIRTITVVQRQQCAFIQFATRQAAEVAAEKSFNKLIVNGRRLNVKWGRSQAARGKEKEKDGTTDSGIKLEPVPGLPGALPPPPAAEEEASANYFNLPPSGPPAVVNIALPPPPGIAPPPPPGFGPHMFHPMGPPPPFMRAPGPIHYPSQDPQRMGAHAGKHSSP
Chain of UniProt Q96EE3 (Q96EE3 whole entry, looked up): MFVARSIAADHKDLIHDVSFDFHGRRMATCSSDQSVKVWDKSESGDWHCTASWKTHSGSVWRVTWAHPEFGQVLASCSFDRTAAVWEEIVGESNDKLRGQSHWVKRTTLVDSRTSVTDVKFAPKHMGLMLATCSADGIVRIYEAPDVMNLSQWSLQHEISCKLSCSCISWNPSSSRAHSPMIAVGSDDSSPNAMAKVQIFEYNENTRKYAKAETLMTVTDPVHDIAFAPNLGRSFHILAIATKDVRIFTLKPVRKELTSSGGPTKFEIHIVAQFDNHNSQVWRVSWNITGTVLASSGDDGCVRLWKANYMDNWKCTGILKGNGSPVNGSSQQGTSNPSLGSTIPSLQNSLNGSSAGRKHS
Chain of UniProt Q96I25 (Q96I25 whole entry, looked up): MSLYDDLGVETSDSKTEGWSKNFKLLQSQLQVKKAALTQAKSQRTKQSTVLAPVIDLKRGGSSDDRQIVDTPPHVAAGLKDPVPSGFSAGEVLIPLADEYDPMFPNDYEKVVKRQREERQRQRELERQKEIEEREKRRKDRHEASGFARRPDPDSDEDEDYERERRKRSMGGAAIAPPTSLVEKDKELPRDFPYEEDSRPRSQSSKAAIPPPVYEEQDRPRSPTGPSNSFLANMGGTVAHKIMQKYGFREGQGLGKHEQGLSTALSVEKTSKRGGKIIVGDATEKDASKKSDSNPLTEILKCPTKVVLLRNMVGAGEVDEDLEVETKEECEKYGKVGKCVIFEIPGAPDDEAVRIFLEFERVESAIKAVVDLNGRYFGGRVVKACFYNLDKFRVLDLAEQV
Chain of UniProt Q8TDY2 (Q8TDY2 whole entry, looked up): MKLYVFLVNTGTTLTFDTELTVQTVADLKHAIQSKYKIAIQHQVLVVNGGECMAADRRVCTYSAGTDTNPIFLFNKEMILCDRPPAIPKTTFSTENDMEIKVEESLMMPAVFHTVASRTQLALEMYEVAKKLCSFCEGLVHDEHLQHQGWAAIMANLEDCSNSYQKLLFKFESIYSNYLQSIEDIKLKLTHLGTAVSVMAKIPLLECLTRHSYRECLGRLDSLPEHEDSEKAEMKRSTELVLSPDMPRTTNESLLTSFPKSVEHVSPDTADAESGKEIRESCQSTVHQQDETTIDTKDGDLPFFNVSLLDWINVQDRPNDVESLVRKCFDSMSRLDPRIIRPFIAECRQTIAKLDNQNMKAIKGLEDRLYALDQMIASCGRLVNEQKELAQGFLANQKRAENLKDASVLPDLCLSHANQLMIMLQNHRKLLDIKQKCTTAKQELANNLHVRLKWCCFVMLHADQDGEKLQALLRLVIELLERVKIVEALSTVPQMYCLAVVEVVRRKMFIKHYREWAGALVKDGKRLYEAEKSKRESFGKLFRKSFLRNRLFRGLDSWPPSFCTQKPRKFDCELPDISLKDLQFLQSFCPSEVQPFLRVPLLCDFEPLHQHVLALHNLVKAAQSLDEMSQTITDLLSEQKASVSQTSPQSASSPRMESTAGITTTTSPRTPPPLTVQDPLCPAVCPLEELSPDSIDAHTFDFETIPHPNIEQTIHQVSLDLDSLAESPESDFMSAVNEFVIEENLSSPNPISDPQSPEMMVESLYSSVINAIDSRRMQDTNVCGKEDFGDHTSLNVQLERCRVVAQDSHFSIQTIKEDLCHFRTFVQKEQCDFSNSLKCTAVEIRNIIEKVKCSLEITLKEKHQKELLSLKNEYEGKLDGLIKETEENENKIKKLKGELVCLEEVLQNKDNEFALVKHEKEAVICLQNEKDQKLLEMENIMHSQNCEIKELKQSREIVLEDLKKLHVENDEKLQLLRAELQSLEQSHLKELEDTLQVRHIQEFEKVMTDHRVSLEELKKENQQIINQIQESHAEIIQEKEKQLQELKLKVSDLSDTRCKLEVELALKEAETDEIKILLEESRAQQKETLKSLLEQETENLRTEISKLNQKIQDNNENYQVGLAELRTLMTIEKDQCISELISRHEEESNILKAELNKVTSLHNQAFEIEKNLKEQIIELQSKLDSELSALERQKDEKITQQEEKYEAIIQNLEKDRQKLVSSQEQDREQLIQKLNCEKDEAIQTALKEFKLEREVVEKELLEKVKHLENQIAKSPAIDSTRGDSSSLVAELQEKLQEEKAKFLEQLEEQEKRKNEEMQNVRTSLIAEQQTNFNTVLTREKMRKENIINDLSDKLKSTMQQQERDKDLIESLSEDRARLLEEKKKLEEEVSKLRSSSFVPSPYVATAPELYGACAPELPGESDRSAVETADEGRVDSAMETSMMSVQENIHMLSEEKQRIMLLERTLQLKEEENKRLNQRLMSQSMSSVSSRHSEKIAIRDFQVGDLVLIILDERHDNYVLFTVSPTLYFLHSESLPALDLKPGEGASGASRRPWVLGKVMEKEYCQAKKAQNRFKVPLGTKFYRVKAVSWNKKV
Chain of UniProt Q5T160 (Q5T160 whole entry, looked up): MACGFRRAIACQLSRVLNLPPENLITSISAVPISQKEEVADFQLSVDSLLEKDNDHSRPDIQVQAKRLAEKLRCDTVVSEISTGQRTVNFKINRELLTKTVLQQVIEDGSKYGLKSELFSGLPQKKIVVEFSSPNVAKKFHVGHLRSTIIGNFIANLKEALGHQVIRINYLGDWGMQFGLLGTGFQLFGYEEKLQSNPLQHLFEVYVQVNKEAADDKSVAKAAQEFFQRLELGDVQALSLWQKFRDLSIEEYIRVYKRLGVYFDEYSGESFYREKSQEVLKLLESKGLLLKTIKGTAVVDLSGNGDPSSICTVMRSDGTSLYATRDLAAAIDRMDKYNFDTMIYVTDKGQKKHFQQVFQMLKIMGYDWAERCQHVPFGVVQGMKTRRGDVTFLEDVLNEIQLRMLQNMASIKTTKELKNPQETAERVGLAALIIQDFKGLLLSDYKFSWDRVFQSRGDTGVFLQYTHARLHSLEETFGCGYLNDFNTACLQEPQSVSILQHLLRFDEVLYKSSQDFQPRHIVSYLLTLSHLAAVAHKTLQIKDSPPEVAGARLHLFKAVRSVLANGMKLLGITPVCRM
Chain of UniProt Q9NX18 (Q9NX18 whole entry, looked up): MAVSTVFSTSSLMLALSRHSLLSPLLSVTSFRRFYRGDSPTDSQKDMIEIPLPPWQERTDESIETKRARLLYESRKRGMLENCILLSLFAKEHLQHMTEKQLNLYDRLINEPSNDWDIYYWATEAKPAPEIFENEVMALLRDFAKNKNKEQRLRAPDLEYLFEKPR

log2 fold change, inactive:
RBM22 (UniProt Q9NW64) 0.061
RUFY1 (UniProt Q96T51) 0.06
RARS (UniProt P54136) 0.107
RHEB (UniProt Q15382) 0.02
RALA (UniProt P11233) 0.029
SDHAF2 (UniProt Q9NX18) 0.06
ROCK2 (UniProt O75116) -0.178
RPS18 (UniProt P62269) 0.057
RPS20 isoform 2 (UniProt P60866) 0.065
RBM12 (UniProt Q9NTZ6) -0.049
RPS6KA2 isoform 2 (UniProt Q15349) -0.126
SEH1L isoform 1 (UniProt Q96EE3) -0.041
SCAF11 (UniProt Q99590) 0.176
SLC12A9 (UniProt Q9BXP2) -0.016
RNF14 (UniProt Q9UBS8) -0.032
RARS2 (UniProt Q5T160) -0.046
SDHC (UniProt Q99643) 0
RBM17 (UniProt Q96I25) -0.059
RPS6KA1 isoform 2 (UniProt Q15418) -0.146
RB1CC1 (UniProt Q8TDY2) -0.07
RECQL (UniProt P46063) -0.021
SHROOM2 (UniProt Q13796) -0.072
SLBP (UniProt Q14493) 0

— the supplement of paper PMC10849652
